# Target: SQRDL
# Assay: pooled miR-30 sensor sort-seq; sequence = guide strand
# Conditions: shRNA
# Further: reference of the scale not given here.
row,Sequence,sensor-assay potency score (higher = more potent)
1,TTGTCCTATCAAGTATTCCTGA,-0.574
2,TTTCTTGTAGTTAACAGTGAGG,-0.847
3,TTTGGCACCAGCACCCACCAGT,-0.354
4,TTAACTGAATAATTCGACCCTA,0.0839
5,TTCTTTATCCACATCCACCCAA,-0.645
6,TTGGTCACCATTACCCATCAAG,-1.14
7,ATAGGTTCCAAGTCCTTCGTGC,0.618
8,TAACTGAATAATTCGACCCTAT,-0.071
9,TTTAATCTTCTCATAGTCCAGC,0.0208
10,AATCTTCTCATAGTCCAGCTGG,-0.573
11,ATAATTACAGAAATTGTCCTAT,0.475

# Target: SRCAP
# Assay: as above
# Conditions: shRNA
row,Sequence,sensor-assay potency score (higher = more potent)
1,TTGTTCTTCAACTTCAATCGTT,0.0088
2,TTCACCACCACCACTGTCCGGC,0.285
3,AACTCTAGTAGATCCATCCAGG,-0.807
4,TAGAGGACACAGGACTAGCAAG,-1.62
5,TTAATGACAATGTCTGAGTTGG,0.105
6,TGTTCTTCAACTTCAATCGTTT,-0.243
7,TATAGTATCCTCTTCATCCTCC,0.687
8,TCAACATCCACCTTAACTCGGC,0.0488
9,TTCCACTTGCTCTTCTGCCTGT,0.497
10,TAGACCTTCATTATACTCTTGG,0.352
11,TTGCTTGAATTGCACCACCTTC,-1.29
12,TTTATCTCCAACACCTGAGGGG,0.481

# Target: SRCRB4D
# Assay: as above
# Conditions: shRNA
row,Sequence,sensor-assay potency score (higher = more potent)
1,TTCGCAGTGCACGTTGTCCAGC,-0.781
2,TGCTCTACTGGTTAACATCTTC,-0.561
3,TCTACTGGTTAACATCTTCCTT,-0.575
4,TTCATCACACAGGACAGCCACA,-1.36
5,TTGGCGTCCACCACGTCCCAGT,-1.07
6,TCGTAGGAGGTGCTCTACTGGT,-1.24
7,TTAACATCTTCCTTGTTGGGGG,0.296
8,TTGACCAGACGTAGATGCCCGT,-0.902
9,TTTTCCATTCGGCAGTGTCGTA,-1.69
10,TACACGTCCCTCGCATCGGTGG,-1.14
11,TTGTCCAGCAGGATGTGTCCGG,-0.554
12,TAACATCTTCCTTGTTGGGGGC,-0.0485

# Target: SRC
# Assay: as above
# Conditions: shRNA
row,Sequence,sensor-assay potency score (higher = more potent)
1,TAGACTCATAGTCATAGAGGGC,-1.02
2,TGAAGGACAGGTCTGTCTCCGT,-0.405
3,TTGAAGGACAGGTCTGTCTCCG,0.367
4,TCATTGTCTTCAATGAGCCGAG,-0.463
5,TCGTGGTCTCACTTTCTCGCAC,-0.731
